The text below walks through data of ChEMBL document CHEMBL3988442, “University of Dundee, Small-Polar-MMV Screening Library” (2021).

Set-up in all cases: scale not given: direction of the effect not stated beside the values
Experiment [1] addresses Protein translocase subunit SecA (Escherichia coli (strain K12)) (UniProt P10408). The experiment can be described thus: Assay to Identify E. coli SecA ATPase Inhibitors. It is filed as functional. The settings on record: 30 µM.
The target of experiment [2] is T1, Ubiquitin-activating enzyme e1, putative (Leishmania donovani (strain BPK282A1)) (UniProt E9BSI1).
T1 sequence (whole entry): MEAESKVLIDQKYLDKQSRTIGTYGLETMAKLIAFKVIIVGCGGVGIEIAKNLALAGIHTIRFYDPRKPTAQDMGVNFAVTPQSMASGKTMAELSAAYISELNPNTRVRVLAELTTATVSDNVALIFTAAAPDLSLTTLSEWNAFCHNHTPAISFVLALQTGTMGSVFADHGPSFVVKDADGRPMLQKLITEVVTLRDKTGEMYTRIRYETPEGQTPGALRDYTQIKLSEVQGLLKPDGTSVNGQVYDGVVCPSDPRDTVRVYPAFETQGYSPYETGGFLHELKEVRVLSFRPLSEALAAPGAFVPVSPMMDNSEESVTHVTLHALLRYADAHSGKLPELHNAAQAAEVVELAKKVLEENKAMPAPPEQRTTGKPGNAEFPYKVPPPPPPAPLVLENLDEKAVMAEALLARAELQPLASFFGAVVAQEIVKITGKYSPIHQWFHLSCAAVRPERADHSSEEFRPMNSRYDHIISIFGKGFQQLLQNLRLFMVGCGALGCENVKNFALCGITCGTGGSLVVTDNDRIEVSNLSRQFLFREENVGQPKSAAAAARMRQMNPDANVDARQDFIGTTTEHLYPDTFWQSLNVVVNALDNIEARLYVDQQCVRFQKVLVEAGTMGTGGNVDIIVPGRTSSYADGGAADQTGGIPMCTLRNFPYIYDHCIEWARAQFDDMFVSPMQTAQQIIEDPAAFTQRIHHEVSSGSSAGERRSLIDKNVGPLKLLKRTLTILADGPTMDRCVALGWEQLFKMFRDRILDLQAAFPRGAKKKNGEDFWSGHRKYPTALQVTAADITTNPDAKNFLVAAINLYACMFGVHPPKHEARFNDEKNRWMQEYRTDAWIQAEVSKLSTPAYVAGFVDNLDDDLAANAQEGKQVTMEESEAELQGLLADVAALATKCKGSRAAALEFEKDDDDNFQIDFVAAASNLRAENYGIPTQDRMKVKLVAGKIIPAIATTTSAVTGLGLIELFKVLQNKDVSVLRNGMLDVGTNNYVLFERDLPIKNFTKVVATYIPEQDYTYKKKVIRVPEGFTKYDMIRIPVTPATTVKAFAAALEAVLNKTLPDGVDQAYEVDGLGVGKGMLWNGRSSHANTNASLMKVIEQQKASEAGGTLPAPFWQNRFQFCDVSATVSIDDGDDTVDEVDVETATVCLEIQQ
The experiment can be described thus: Leishmania donovani Ubiquitin Activating Enzyme (LdE1). Format: functional. The settings on record: 30 µM.

Experiment [3] deals with AMP-activated protein kinase, AMPK (Homo sapiens) (UniProt P54646+O43741+P54619+Q9UGJ0+Q9Y478+Q13131+Q9UGI9). The experiment can be described thus: AMP-dependent Kinase enzyme assay. An in vitro enzyme assay that detects ADP turnover that is directly proportional to AMPK activity. This uses naive AMPK that is activated during the assay with MK-8722. It is filed as functional. The settings on record: 30 µM.

Experiment [4] addresses Sialic acid-binding Ig-like lectin 9 (Homo sapiens) (UniProt Q9Y336). As to the kind of experiment: Hs-Siglec9 ALPHAscreen SOP 20170721. The settings on record: 10 µM. On the technique in general: Bead proximity is the source of the signal in Alpha formats.
A further experiment has as its system Trypanosoma cruzi. As to the kind of experiment: Trypanosoma cruzi phosphomannomutase and mannose-1-phosphate guanylyltransferase assay. The settings on record: 10 µM. It is filed as functional.
The target in experiment [5] is T2, Arginase-2, mitochondrial (Homo sapiens) (UniProt P78540).
T2 sequence (whole entry): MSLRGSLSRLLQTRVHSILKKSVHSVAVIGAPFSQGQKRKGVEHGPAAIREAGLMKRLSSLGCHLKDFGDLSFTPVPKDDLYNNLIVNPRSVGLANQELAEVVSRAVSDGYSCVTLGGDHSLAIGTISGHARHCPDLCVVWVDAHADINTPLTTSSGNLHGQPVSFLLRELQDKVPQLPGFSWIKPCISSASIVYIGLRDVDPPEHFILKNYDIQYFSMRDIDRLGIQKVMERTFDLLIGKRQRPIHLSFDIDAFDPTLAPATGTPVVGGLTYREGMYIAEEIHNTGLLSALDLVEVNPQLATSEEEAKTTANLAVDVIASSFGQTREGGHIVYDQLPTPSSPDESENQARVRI
As to the kind of experiment: in vitro enzyme assay to detect the production of urea directly proportional to the activity of Arginase II. Also: in the data most compounds retested in dose-response had high values. It is filed as functional. The settings on record: 33.3 µM.

Experiment [6] has as its target T3, Proteasome subunit beta (Trypanosoma cruzi) (UniProt O96673).
T3 sequence (whole entry): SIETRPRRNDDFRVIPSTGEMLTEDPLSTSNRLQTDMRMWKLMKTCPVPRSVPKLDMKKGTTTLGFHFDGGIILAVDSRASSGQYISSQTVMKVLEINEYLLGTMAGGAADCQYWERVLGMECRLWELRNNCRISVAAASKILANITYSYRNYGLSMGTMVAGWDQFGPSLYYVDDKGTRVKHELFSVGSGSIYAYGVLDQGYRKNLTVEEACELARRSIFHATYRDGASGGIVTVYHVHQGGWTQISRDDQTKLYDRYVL
The experiment can be described thus: Trypanosoma cruzi proteasome chymotrypsin-like activity (TcProtChymo) assay. Also: in the data most compounds retested in dose-response had high values. It is filed as functional. The settings on record: 9.37 µM.

The species named for the next experiment is Homo sapiens. As to the kind of experiment: To identify inhibition of the IFN signalling (Jak-Stat) pathway via expression of an eGFP reporter gene under the control of an IFN-stimulated response element (ISRE) containing MxA promoter. Format: functional. The settings on record: 30 µM.
In experiment [7] the target is T4, Tyrosyl-tRNA synthetase, putative (Trypanosoma cruzi (strain CL Brener)) (UniProt Q4DSP6).
T4 sequence (whole entry): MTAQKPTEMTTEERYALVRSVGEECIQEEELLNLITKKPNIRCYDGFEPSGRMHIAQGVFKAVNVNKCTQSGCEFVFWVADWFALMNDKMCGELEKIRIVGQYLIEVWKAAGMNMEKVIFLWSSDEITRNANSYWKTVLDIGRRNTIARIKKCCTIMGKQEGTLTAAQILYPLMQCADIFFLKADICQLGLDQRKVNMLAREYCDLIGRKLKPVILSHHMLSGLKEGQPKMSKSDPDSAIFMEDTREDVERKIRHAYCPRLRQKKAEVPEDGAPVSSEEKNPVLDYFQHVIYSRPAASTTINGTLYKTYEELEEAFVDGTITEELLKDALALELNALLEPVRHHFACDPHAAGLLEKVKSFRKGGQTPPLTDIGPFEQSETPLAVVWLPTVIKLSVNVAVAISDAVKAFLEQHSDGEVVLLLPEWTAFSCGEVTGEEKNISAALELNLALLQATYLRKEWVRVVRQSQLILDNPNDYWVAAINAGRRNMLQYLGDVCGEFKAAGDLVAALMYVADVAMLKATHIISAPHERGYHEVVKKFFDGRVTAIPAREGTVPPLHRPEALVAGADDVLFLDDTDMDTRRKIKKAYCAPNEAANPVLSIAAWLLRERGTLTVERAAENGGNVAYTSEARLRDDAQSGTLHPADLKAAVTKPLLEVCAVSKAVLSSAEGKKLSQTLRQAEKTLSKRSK
As to the kind of experiment: Trypanosoma cruzi tyrosyl tRNA synthetase (TcYRS) _High Tyrosine SOP. Also: in the data most compounds retested in dose-response had high values. The settings on record: 30 µM. It is filed as functional.

Experiment [8] concerns the target T4, Tyrosyl-tRNA synthetase, putative (Trypanosoma cruzi (strain CL Brener)). The experiment can be described thus: Trypanosoma cruzi tyrosyl tRNA synthetase (TcYRS) SOP. The settings on record: 30 µM. It is filed as functional.
In experiment [9] the target is Chromo domain-containing protein 1 (Saccharomyces cerevisiae (strain ATCC 204508 / S288c) (Baker's yeast)) (UniProt P32657). The experiment can be described thus: ScCHD-1 Enzyme Inhibition Assay. Also: in the data most compounds retested in dose-response had high values. The settings on record: 30 µM. It is filed as functional.
Chromo domain-containing protein 1 (Saccharomyces cerevisiae (strain ATCC 204508 / S288c) (Baker's yeast)), sequence (P32657 whole entry, the tested form may be a part): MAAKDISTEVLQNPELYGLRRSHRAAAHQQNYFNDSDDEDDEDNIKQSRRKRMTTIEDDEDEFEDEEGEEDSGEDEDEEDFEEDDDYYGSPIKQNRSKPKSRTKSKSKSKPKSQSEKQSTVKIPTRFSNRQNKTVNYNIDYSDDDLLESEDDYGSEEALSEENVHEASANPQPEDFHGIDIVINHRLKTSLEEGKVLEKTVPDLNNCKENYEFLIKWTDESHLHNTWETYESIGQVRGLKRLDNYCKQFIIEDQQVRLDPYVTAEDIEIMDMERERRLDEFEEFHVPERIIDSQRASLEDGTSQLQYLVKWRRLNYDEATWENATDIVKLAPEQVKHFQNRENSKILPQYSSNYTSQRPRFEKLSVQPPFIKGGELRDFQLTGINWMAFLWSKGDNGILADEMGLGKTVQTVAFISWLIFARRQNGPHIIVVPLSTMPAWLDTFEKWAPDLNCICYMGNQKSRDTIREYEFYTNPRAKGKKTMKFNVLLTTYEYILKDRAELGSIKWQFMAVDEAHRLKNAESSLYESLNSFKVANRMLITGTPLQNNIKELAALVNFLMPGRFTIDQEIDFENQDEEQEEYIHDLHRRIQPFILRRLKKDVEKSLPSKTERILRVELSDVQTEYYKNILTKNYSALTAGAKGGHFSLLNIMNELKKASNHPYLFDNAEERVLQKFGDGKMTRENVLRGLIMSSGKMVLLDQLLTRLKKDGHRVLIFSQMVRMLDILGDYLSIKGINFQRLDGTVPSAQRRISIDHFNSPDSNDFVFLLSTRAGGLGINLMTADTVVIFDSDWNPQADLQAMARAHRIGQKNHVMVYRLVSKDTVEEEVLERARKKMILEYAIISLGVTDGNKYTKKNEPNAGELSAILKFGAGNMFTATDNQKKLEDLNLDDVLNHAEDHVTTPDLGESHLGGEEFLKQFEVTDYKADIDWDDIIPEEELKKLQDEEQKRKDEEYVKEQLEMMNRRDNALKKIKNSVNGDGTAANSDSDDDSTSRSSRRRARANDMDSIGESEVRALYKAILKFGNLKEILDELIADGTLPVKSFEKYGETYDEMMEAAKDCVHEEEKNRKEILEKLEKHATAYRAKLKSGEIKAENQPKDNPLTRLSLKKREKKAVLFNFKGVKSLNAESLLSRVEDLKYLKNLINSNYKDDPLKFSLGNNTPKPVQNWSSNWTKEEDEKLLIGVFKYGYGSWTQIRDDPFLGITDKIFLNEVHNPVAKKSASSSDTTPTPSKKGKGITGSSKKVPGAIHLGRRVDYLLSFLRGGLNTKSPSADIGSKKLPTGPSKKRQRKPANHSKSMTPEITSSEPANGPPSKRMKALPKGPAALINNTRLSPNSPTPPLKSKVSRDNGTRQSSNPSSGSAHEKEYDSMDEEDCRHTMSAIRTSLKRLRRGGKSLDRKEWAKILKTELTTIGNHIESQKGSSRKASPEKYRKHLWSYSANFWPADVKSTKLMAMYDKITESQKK

For some assays here: Results with a measured potency or affinity are listed apart.

Sialic acid-binding Ig-like lectin 9 (Homo sapiens), sequence (Q9Y336 whole entry): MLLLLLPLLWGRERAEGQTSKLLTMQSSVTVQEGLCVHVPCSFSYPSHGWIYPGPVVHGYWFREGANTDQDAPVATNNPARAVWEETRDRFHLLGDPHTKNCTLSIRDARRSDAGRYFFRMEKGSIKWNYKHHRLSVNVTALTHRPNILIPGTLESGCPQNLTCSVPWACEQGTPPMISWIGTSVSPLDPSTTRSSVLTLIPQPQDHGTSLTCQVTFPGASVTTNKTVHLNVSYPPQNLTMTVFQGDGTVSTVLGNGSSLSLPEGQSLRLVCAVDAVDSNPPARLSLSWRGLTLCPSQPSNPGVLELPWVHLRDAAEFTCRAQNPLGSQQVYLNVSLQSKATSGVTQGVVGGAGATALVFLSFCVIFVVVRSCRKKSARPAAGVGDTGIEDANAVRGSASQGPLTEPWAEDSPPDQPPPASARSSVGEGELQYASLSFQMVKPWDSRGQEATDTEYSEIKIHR
Protein translocase subunit SecA (Escherichia coli (strain K12)), sequence (P10408 whole entry): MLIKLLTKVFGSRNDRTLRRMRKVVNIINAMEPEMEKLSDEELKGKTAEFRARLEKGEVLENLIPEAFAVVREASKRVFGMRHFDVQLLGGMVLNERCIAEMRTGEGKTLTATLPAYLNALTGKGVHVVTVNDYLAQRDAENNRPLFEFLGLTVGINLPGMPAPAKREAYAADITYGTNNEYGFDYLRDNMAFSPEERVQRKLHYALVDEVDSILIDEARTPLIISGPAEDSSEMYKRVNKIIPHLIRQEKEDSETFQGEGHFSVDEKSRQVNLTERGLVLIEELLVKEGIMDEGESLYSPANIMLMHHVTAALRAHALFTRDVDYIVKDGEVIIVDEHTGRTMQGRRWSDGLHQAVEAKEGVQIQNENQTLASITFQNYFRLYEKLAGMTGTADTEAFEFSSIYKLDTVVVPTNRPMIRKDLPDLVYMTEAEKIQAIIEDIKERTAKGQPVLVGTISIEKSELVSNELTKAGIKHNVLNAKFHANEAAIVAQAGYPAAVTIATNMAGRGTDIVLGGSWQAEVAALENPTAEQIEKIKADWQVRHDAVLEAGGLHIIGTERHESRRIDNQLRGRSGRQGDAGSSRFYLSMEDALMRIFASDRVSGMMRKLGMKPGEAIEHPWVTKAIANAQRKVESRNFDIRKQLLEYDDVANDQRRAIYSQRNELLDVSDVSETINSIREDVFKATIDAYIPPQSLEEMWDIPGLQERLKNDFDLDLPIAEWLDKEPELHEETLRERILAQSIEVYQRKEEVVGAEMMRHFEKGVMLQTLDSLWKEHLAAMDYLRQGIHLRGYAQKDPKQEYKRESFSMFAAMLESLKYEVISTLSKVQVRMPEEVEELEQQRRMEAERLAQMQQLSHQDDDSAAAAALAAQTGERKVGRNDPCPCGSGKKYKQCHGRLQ

For `CCCc1noc(CN(C)C(=O)C2COc3ccccc3C2)n1` (stereo not given), the Percent Effect in experiment [1] is -2.56%; in [2], 7.79%; in [3] it was -0.0483%; in [4], 4.75%; with Trypanosoma cruzi, -3.25%; in experiment [5], -30.3%. In addition, the Percent Effect is 14.1% in experiment [6]; -15.6% in the experiment listed under Homo sapiens; 5.38% in experiment [7]; 16.1% in experiment [8]; -3.26% in experiment [9].

`COc1nn(C)cc1C(=O)N1CCC(c2nnc(C3CC3)o2)CC1`: the Percent Effect in [1] is -2.78%; in experiment [2] it was 10.4%; in [3] it was 4.71%; in experiment [4], 4.31%; in the experiment with Trypanosoma cruzi, -0.888%; in experiment [5], 9.68%. The Percent Effect is 11.5% in experiment [6]; 16.4% in the experiment listed under Homo sapiens; 8.47% in [7]; 11.5% in experiment [8]; -10.2% in experiment [9].

As for `Cc1csc(N2CCCN(C(=O)C3(C#N)CCCCC3)CC2)n1`, the Percent Effect is -0.0182% in experiment [1]; -2.63% in [2]; 4.54% in experiment [3]; -2.41% in [4]; -0.188% in the experiment with Trypanosoma cruzi; 0.766% in experiment [5]. Also, the Percent Effect in experiment [6] was -3.34%; in the experiment listed under Homo sapiens, -13.6%; in experiment [7], 0.49%; in [8], -2.44%; in experiment [9], 10.4%.

For `CC(C)c1nc(C(=O)NCCn2ccnc2)nn1-c1cccc(F)c1`, the Percent Effect in experiment [1] was -6%; in [2] it was 15.8%; in experiment [3], -4.38%; in [4], -4.66%; in the experiment on Trypanosoma cruzi, -3.46%; in experiment [5], -6.47%. Besides, the Percent Effect in [6] was 1.1%; in the experiment listed under Homo sapiens it was -1.8%; in experiment [7] it was 1.48%; in experiment [8] it was 6.17%; in experiment [9] it was -5.42%.

`CC(C)n1ccnc1C1CCCN(c2ccnc3ccccc23)C1` (stereo not given): the Percent Effect is -5.45% in experiment [1]; 2.67% in experiment [2]; 3.66% in experiment [3]; 2% in experiment [4]; -0.487% with Trypanosoma cruzi; -1.04% in experiment [5]. Further, the Percent Effect is 1.57% in experiment [6]; 53.9% in the experiment listed under Homo sapiens; 7.1% in experiment [7]; 6.17% in experiment [8]; -6.66% in experiment [9].

In the case of `COc1ccc(C(=O)N(C)Cc2nnc3ccccn23)c(OC)c1`, the Percent Effect in experiment [1] is -4.19%; in [2], -5.2%; in experiment [3], 1.07%; in experiment [4], 4.72%; in the experiment on Trypanosoma cruzi, 2.06%; in experiment [5], -1.47%. The Percent Effect in [6] is 12.5%; in the experiment listed under Homo sapiens, -2.12%; in experiment [7], 2.86%; in [8] it was 14.1%; in experiment [9], -15.8%.

Take `COC(=O)CCN1CCCC1c1ccccc1Cl` (stereo not given): the Percent Effect in [1] is -3.1%; in [2] it was -2.67%; in experiment [3], -1.16%; in experiment [4] it was 1.78%; with Trypanosoma cruzi, 2.04%; in experiment [5] it was -1.56%. In addition, the Percent Effect in experiment [6] was 5.41%; in the experiment filed under Homo sapiens it was 1.88%; in experiment [7] it was 3.83%; in experiment [8], 6.17%; in experiment [9] it was -0.731%.

As to `O=C(Nc1ccnc(OC2CCOC2)c1)C1CCC1` (stereo not given), the Percent Effect in experiment [1] is -2.23%; in experiment [2], -4.17%; in [3] it was -0.181%; in experiment [4], 4.31%; with Trypanosoma cruzi, -6.32%; in experiment [5], 1.32%. The Percent Effect is 13.3% in [6]; 5.01% in the experiment listed under Homo sapiens; -2.1% in experiment [7]; -5.13% in experiment [8]; 6.48% in experiment [9].

Take `CCNS(=O)(=O)c1ccc(C)c(C(=O)N(C)Cc2ccco2)c1`: the Percent Effect in [1] is -2.78%; in experiment [2] it was -4.17%; in experiment [3], 4.21%; in experiment [4], 0.221%; with Trypanosoma cruzi, -1.65%; in experiment [5], 0.442%. Also, the Percent Effect was 13% in experiment [6]; -0.366% in the experiment filed under Homo sapiens; -27.4% in [7]; -2.56% in experiment [8]; 2.86% in experiment [9].

With `CNC(=O)c1nc2c(s1)CCN(C(=O)Cc1ccc(OC)cc1)CC2`, the Percent Effect in [1] was -7.69%; in [2], 5.41%; in [3], 1.22%; in [4] it was -1.04%; with Trypanosoma cruzi it was -1.07%; in experiment [5], -1.59%. Moreover, the Percent Effect in [6] is 0.369%; in the experiment filed under Homo sapiens, 8.46%; in experiment [7], 4.32%; in experiment [8], 0%; in experiment [9], 1.61%.
